# From PubChem BioAssay (Tox21)
# “And” between values parts separate entries of the source, which are not always exact repeats. Equal entries are not always repeated. Records with an inconclusive call do not appear. Values without a mark were called inactive. The source made the active and inactive calls. The call rests on the fitted dose curve; in most records, active means well fitted cell-killing curve with a large enough effect in the repeat runs; inconclusive means weak or mixed curves, or effect the other way; inactive means no such curve, though single readings can be large or run the other way. Non-standard residues stand in square brackets, D forms with d. Residues, ends and D or L forms follow the SMILES beside them. Orn = NCCC[C@H](N)C(=O)O
# Assay: qHTS assay for identifying genotoxic compounds that show differential cytotoxicity against isogenic chicken DT40 cell lines with known DNA damage response pathways - wild type cell line (AID 743012); further: nearly all actives have a fitted effect of over 60% in size
# Conditions: DT40 wild type chicken cells viability, CellTiter-Glo, 40 h; series mostly up to 68.4 µM; activity change, negative = cytotoxicity: at the top concentration
# From the text: U.S. Tox21 Program National Center for Advancing Translational Sciences [NCATS] NIH Chemical Genomics Center [NCGC] U.S. Environmental Protection Agency [EPA] National Institutes of Environmental Health Sciences [NIEHS] National Toxicology Program [NTP] U.S. Food and Drug Administration [FDA] Tox21 Assay Overview: DNA repair pathways play a critical role in cellular homeostasis by repairing DNA damage induced by endogenous processes and xenobiotics. Isogenic chicken DT40 cell lines deficient in different DNA repair pathways can be used to identify genotoxic compounds and aid in characterizing the nature of the DNA damage induced. Two DNA repair-deficient cell lines with disrupted genes, Rad54/Ku70 or Rev3, were used to screen the Tox21 10K compound library. Possible genotoxicity was based on the presence of a significant increase in cytotoxicity in one or more of the DNA repair-deficient cell lines compared to that observed in the parental DNA repair-proficient cell line. CellTiter Glo viability assay (Promega, Madison, WI) was used to measure cell viability in these cells after compound treatment. This assay includes the data from the wild type cell line.
# Tox21 Assay Protocol Summary: 300 DT40 wild type cells in 5 uL/well were dispensed into white, solid-bottom 1536-well plates using a Multidrop Combi (ThermoFisher Scientific, Waltham, MA) dispenser. After the assay plates were incubated at 37 C/5% CO2 for approximately 0.5 hour, 23 nL of compounds dissolved in DMSO, positive controls or DMSO only was transferred into the assay plate by a pintool work station (Kalypsys, San Diego, CA). The assay plates were incubated at 37 C/5% CO2 for 40 hours. After 5 uL per well of CellTiter-Glo reagent was added into each well of the assay plates, the plates were incubated for 30 min at room temperature and the luminescence intensity of the plates was measured using a ViewLux (PerkinElmer, Shelton, CT) plate reader.
# On the % scale 0 is the no-effect control and ±100 the full control effect; potency means the concentration at half of the fitted maximal effect.
SMILES,"activity change, negative = cytotoxicity [%]",Potency
O=C(O)c1ccc(NC2OC[C@@H](O)[C@H](O)[C@H]2O)cc1 (stereo not given in full),16.8,
CC(C)[C@H](NC(=O)[C@H](CC(=O)O)NC(=O)[C@H](CCCCN)NC(=O)[C@@H](N)CCCN=C(N)N)C(=O)N[C@@H](Cc1ccc(O)cc1)C(=O)O (H-RKDVY-OH),-0.387,
COc1cc([C@@H]2c3cc4c(cc3[C@@H](O[C@@H]3O[C@@H]5CO[C@@H](C)O[C@H]5[C@H](O)[C@H]3O)[C@H]3COC(=O)[C@H]23)OCO4)cc(OC)c1O,,531 nM (active) and 340 nM (active)
FC(F)(F)C(F)(F)C(F)(F)C(F)(F)C(F)(F)F,6.47,
CC(C)(Oc1ccc(C2CCCc3ccccc32)cc1)C(=O)O (stereo not given),2.39,
Nc1nc(NC2CC2)c2ncn([C@@H]3C=C[C@@H](CO)C3)c2n1,-24.6,
CCCC(CCC)C(=O)OC1C[C@H]2CC[C@@H](C1)[N+]2(C)C (stereo not given in full),-0.614,
CC[C@@]1([C@@H]2O[C@@H]([C@H]3O[C@@](O)(CO)[C@H](C)C[C@@H]3C)C[C@@H]2C)CC[C@H]([C@]2(C)CC[C@]3(C[C@H](O)[C@@H](C)[C@@H]([C@@H](C)[C@@H](OC)[C@H](C)C(=O)O)O3)O2)O1 (stereo in doubt),,473 nM (active) and 531 nM (active)
CSCC[C@H](NC(=O)[C@H](Cc1ccc(OS(=O)(=O)O)cc1)NC(=O)[C@@H](N)CC(=O)O)C(=O)NCC(=O)N[C@@H](Cc1c[nH]c2ccccc12)C(=O)N[C@@H](CCSC)C(=O)N[C@@H](CC(=O)O)C(=O)N[C@@H](Cc1ccccc1)C(N)=O,,inactive
O=C1CCC(c2ccc(-n3ccnc3)cc2)=NN1,6.52,
CC(C)(COP(=O)(O)OP(=O)(O)OC[C@H]1O[C@@H](n2cnc3c(N)ncnc32)[C@H](O)[C@@H]1OP(=O)(O)O)C(O)C(=O)NCCC(=O)NCCS (stereo not given in full),17.2,
CSCCC(N)C(=O)O (stereo not given),6.88,
CCOc1ccc([N+](=O)[O-])cc1,,62 µM (active)
O=C(CCN1CCC(c2ccccc2)C1)c1ccc2c(c1)OCCO2 (stereo not given),,2.66 µM (active)
Oc1ccc(Cl)cc1C1CCCC1,,48.6 µM (active)
NC(=O)[C@@H]1C[C@]2(NC(=O)NC2=O)c2cc(F)ccc2O1,10.4,
C[C@@H]1O[C@@H]1P(=O)(O)O,4.74,
CC(=O)OCC1=C(C(=O)O)N2C(=O)[C@@H](NC(=O)Cc3ccccc3)[C@H]2SC1,-1.55,
NC(N)=NCc1cccc(I)c1,,5.96 µM (active) and 8.41 µM (active)
CCN(CC)CCn1c(=O)c(Cc2ccc(OC)cc2)nc2ccccc21,,26.6 µM (active)

SMILES,"activity change, negative = cytotoxicity [%]",Potency
NCC[C@H](O)C(=O)N[C@@H]1C[C@H](N)[C@@H](O[C@H]2O[C@H](CN)CC[C@H]2N)[C@H](O)[C@H]1O[C@H]1O[C@H](CO)[C@@H](O)[C@H](N)[C@H]1O,6.08,
CCN(CC)CCOC[C@H]1O[C@@H](O)[C@H](OCCN(CC)CC)[C@@H](O)[C@@H]1O,18.9,
CCCCCCCCCCCCCCCCCCNC(=O)OC1CCN(C(=O)OC[C@H](COC(=O)N(Cc2cccc[n+]2CC)C(=O)c2ccccc2OC)OC)CC1,,5.31 µM (active)
O=C(O)[C@H]1CN(C/C=C/P(=O)(O)O)CCN1,8.16,
CC(=O)O[C@H]1C[C@@H]2CC[C@@H]3[C@H](CC[C@@]4(C)[C@H]3C[C@H]([N+]3(C)CCCCC3)[C@@H]4OC(C)=O)[C@@]2(C)C[C@@H]1[N+]1(C)CCCCC1,2.63,
CO/N=C(\C(=O)N[C@@H]1C(=O)N2C(C(=O)[O-])=C(C[n+]3ccc(N)n3CCO)CS[C@H]12)c1csc(N)n1,-0.0754,
CN1[C@@H](CC(=O)c2ccccc2)CCC[C@H]1C[C@H](O)c1ccccc1,,26.6 µM (active)
COc1cc2c(cc1OC)[C@@H](Cc1cc(OC)c(OC)c(OC)c1)[N+](C)(CCCOC(=O)CC/C=C/CCC(=O)OCCC[N+]1(C)CCc3cc(OC)c(OC)cc3[C@H]1Cc1cc(OC)c(OC)c(OC)c1)CC2 (stereo not given in full),,inactive
CCCCCCCCCC(=O)NO,,inactive
CO/N=C(\C(=O)N[C@@H]1C(=O)N2C(C(=O)O)=C(CSc3cnns3)CS[C@H]12)c1csc(N)n1,2.75,
CN(Cc1ccccc1)Cc1ccccc1,8.65,
CC(C)C[C@@H]1NC(=O)[C@H](CCCN)NC(=O)[C@H](C(C)C)NC(=O)[C@@H]2CCCN2C(=O)[C@@H](Cc2ccccc2)NC(=O)[C@H](CC(C)C)NC(=O)[C@H](CCCN)NC(=O)[C@H](C(C)C)NC(=O)[C@@H]2CCCN2C(=O)[C@@H](Cc2ccccc2)NC1=O (cyclo(V[Orn]L[dF]PV[Orn]L[dF]P)),,0.376 µM (active)
CC1=C(/C=C/C(C)=C/C=C/C(C)=C/C=C/C=C(C)/C=C/C=C(C)/C=C/C2=C(C)CCCC2(C)C)C(C)(C)CCC1,13,
CCCCCCCCCC[N+](C)(CCCCCCCCCC)CCC[Si](OC)(OC)OC,,5.45 µM (active)
O=C1CC[C@@H](C(=O)N[C@H]2C[C@@H]2c2ccccc2)N1,14.4,
O=C(O)/C=C/C(=O)Nc1ccc(S(=O)(=O)Nc2nccs2)cc1,2.42,
CCC(NC(C)C)C(O)c1ccc(O)c(O)c1 (stereo not given),-0.183,
Nc1c(CC(=O)O)cccc1C(=O)c1ccccc1,,inactive
CCN(CC)CC#CCOC(=O)C(O)(c1ccccc1)C1CCCCC1 (stereo not given),,11.9 µM (active)
C[C@H](Cc1ccc(O)c(O)c1)[C@@H](C)Cc1ccc(O)c(O)c1,,10.6 µM (active)
